Test results published in PubChem BioAssay (Tox21).
“And” between values parts separate entries of the source, which are not always exact repeats. Identical values can stand only once. Inconclusive results are not listed. Where a call stands in place of a potency, no number is given. More than one record can exist for a structure, and the calls need not agree. The source made the active and inactive calls. Unless noted, the call rests on the fitted dose curve; in most records, active means well fitted curve in the direction sought with a large enough effect in the repeat runs; inconclusive means weak or mixed curves; inactive means no such curve, though single readings can be large; an effect the other way counts as inactive or inconclusive.

What was measured:
[1] = qHTS assay to identify small molecule antagonists of the thyroid receptor (TR) signaling pathway - cell viability counter screen (AID 743064); further: nearly all actives have a fitted effect of over 50% in size; further: potency means the concentration at half of the fitted maximal effect
How it was run: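 GH3.TRE-Luc rat pituitary cells dosed after 4 hr plating, co-stimulated with T3 at 1 nM final, incubated 23.5 h at 37 C. Viability measured in the same wells by CellTiter-Fluor fluorescence after 30 min further at 37 C.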

[2] = qHTS assay to identify small molecule antagonists of the thyroid receptor (TR) signaling pathway (AID 743065); further: nearly all actives have a fitted effect of over 55% in size; further: potency means the concentration at half of the fitted maximal effect
How it was run: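 GH3.TRE-Luc rat pituitary cells carrying two TR response elements driving luciferase were plated for 4 h, given compound plus 1 nM T3 (final), and incubated 23.5 h at 37 C. ONE-Glo luminescence measured reporter inhibition; CellTiter-Fluor fluorescence tracked cytotoxicity.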

[3] = tested on: thyroid hormone receptor (rat, GH3 cells); experiment: qHTS assay to identify small molecule agonists of the thyroid receptor (TR) signaling pathway (AID 743066; calls by dose curve)
[4] = qHTS assay to identify small molecule antagonists of the estrogen receptor alpha (ER-alpha) signaling pathway - cell viability counter screen (AID 743074; calls by dose curve; further: nearly all actives have a fitted effect of over 45% in size; further: potency means the concentration at half of the fitted maximal effect)
[5] = qHTS assay to identify small molecule antagonists of the estrogen receptor alpha (ER-alpha) signaling pathway using the BG1 cell line - cell viability counter screen (AID 743081);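 further: compound given together with 17beta-estradiol as the ER stimulus; nearly all actives have a fitted effect of over 45% in size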; further: potency means the concentration at half of the fitted maximal effect
Aromatase (Homo sapiens) = Aromatase (Homo sapiens) (UniProt P11511); experiment: qHTS assay to identify aromatase inhibitors (AID 743083); further: nearly all actives have a fitted effect of over 55% in size; further: potency means the concentration at half of the fitted maximal effect
Sequence of Aromatase (Homo sapiens) (P11511 whole entry, looked up): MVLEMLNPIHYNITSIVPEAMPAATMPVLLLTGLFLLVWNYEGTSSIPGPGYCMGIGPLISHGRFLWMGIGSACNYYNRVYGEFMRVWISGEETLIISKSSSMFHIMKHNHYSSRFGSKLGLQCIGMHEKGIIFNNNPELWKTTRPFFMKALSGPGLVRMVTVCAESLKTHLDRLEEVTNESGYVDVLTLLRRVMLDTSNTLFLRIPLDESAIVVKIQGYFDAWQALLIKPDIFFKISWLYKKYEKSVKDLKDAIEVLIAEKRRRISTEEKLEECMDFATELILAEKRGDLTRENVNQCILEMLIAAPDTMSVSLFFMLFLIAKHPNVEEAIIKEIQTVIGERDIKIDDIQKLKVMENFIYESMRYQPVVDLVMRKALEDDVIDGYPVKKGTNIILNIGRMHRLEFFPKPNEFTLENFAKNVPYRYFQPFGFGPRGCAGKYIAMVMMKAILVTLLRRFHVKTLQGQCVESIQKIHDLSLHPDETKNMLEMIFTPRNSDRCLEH

[6] = qHTS assay to identify aromatase inhibitors - cell viability counter screen (AID 743084);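 further: cells stimulated with testosterone during compound exposure; nearly all actives have a fitted effect of over 55% in size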; further: potency means the concentration at half of the fitted maximal effect
[7] = molecular target: Aryl hydrocarbon receptor (Homo sapiens) (UniProt P35869); experiment: qHTS assay to identify small molecule that activate the aryl hydrocarbon receptor (AhR) signaling pathway (AID 743085); further: nearly all actives have a fitted effect of over 15% in size; further: potency means the concentration at half of the fitted maximal effect;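 on activation: HG2L7.5c1 human HepG2 liver cells with stably integrated DRE-driven firefly reporter; series mostly up to about 70 µM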
Sequence of Aryl hydrocarbon receptor (Homo sapiens) (P35869 whole entry, looked up): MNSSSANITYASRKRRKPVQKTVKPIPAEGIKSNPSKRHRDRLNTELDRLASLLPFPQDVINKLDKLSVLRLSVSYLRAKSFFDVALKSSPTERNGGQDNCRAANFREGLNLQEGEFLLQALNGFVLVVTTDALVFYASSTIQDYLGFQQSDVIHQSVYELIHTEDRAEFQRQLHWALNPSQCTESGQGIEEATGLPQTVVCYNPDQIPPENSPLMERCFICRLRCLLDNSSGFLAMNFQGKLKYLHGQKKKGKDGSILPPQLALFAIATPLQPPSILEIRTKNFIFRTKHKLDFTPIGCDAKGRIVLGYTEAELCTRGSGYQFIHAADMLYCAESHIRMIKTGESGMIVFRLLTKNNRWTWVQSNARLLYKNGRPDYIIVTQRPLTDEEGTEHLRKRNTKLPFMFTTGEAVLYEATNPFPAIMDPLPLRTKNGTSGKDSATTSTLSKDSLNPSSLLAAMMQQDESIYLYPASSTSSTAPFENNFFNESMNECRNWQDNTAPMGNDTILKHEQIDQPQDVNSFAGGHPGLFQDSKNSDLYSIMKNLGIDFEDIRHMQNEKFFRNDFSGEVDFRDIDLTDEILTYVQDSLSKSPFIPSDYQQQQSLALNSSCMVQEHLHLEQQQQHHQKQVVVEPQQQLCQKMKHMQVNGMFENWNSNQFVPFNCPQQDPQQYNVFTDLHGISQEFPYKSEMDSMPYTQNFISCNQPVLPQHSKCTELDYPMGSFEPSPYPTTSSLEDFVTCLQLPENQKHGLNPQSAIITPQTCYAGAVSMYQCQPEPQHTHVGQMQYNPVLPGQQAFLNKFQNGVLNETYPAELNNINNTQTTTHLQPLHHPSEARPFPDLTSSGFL
How it was run: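 HepG2 cells stably carrying a 20-DRE firefly luciferase reporter (HG2L7.5c1) treated with compound for 24 hr at 37C. Luciferase read by ONE-Glo luminescence, with CellTiter-Fluor viability read first.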

[8] = qHTS assay to identify small molecule that activate the aryl hydrocarbon receptor (AhR) signaling pathway - cell viability counter screen (AID 743086);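 further: HepG2 liver cells carrying the AhR DRE luciferase reporter; series mostly up to about 70 µM; nearly all actives have a fitted effect of over 45% in size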
How it was run: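 HepG2-AhR-luc (HG2L7.5c1) cells, 4000/well, were preincubated 5 h at 37C, exposed to compound in qHTS format for 24 hr at 37C, then given CellTiter-Fluor for 30 min; viability was read as fluorescence in the reporter wells.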

[9] = molecular target: Peroxisome proliferator-activated receptor gamma (Homo sapiens) (UniProt P37231); experiment: qHTS assay to identify small molecule agonists of the peroxisome proliferator-activated receptor gamma (PPARg) signaling pathway (AID 743094; active means well fitted activation curve with a large enough effect in the signal ratio in the repeat runs, not every such curve was filed as active; the % refers to the signal ratio)
Sequence of Peroxisome proliferator-activated receptor gamma (Homo sapiens) (P37231 whole entry, looked up): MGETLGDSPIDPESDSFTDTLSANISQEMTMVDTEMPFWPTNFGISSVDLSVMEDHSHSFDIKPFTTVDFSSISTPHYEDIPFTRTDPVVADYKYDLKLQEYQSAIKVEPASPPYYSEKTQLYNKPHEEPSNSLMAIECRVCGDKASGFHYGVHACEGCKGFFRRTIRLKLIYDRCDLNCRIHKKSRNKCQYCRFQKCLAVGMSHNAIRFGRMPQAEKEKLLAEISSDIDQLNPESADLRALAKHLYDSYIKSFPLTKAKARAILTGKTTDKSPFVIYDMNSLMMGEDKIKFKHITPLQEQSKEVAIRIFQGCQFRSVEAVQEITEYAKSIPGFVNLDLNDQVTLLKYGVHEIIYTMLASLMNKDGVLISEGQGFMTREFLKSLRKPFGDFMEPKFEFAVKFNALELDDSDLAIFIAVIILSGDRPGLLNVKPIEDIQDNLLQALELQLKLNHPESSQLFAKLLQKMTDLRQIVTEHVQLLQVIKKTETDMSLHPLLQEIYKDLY
How it was run: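 GeneBLAzer PPARg UAS-bla HEK293H cells were plated, rested 5 h, then exposed to compounds for 17 h at 37C. Beta-lactamase activity was read by LiveBLAzer B/G FRET substrate fluorescence after 1 h at room temperature.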

[10] = molecular target: Peroxisome proliferator-activated receptor gamma (Homo sapiens) (UniProt P37231); experiment: qHTS assay to identify small molecule antagonists of the peroxisome proliferator-activated receptor gamma (PPARg) signaling pathway (AID 743191; calls by dose curve; further: series mostly up to about 63 µM; nearly all actives have a fitted effect of over 30% in size)
How it was run: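 GeneBLAzer PPARg UAS-bla HEK293H cells carrying a UAS-driven beta-lactamase reporter were plated at 3000 cells/well, preincubated 5 h at 37C, then given compound for 17 h at 37C; LiveBLAzer B/G FRET substrate was read after 1 h at room temperature.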

[11] = qHTS assay to identify small molecule antagonists of the peroxisome proliferator-activated receptor gamma (PPARg) signaling pathway - cell viability counter screen (AID 743194); further: nearly all actives have a fitted effect of over 55% in size; further: potency means the concentration at half of the fitted maximal effect
How it was run: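 PPARg-UAS-bla HEK293H cells were plated, rested 5 h at 37 C, then treated with compounds plus rosiglitazone (50 nM final) for 17 h at 37 C; viability was then read by CellTiter-Glo luminescence after 30 min at room temperature.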

[12] = qHTS assay for small molecule agonists of the antioxidant response element (ARE) signaling pathway (AID 743202; active means well fitted activation curve with a large enough effect in the signal ratio in the repeat runs, not every such curve was filed as active; the % refers to the signal ratio; further: potency means the concentration at half of the fitted maximal effect)
How it was run: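 Read-out: LiveBLAzer B/G FRET substrate fluorescence after 2 h at room temperature, following 16 h compound treatment at 37 C of HepG2 cells carrying an ARE-driven beta-lactamase reporter.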

[13] = qHTS assay for small molecule agonists of the antioxidant response element (ARE) signaling pathway - cell viability counter screen (AID 743203; calls by dose curve; further: nearly all actives have a fitted effect of over 55% in size; further: potency means the concentration at half of the fitted maximal effect)
How it was run: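 ARE-bla HepG2 cells were plated, rested 5 h at 37C/5% CO2, then exposed to compounds in DMSO for 16 h. Viability was read as CellTiter-Glo luminescence after 30 min at room temperature, in the same wells as the ARE screen.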

[14] = qHTS assay for small molecule activators of the heat shock response signaling pathway - cell viability counter screen (AID 743209); further: nearly all actives have a fitted effect of over 50% in size; further: potency means the concentration at half of the fitted maximal effect
How it was run: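 HSE-bla HeLa cells plated overnight, then exposed to Tox21 compounds (23 nL in DMSO) for 5 h at 37 C. After the bla reporter read, CellTiter-Glo was added in the same wells and luminescence read after 30 min at room temperature.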

[15] = qHTS assay for small molecule activators of the heat shock response signaling pathway (AID 743210; active means well fitted activation curve with a large enough effect in the signal ratio in the repeat runs, with a control signal flat, not every such curve was filed as active; the % refers to the signal ratio; further: series mostly up to about 63 µM)
How it was run: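 HSE-bla HeLa cells (beta-lactamase reporter under heat shock response elements) were exposed to compounds for 5 h at 37 C, then loaded with LiveBLAzer B/G FRET substrate for 2.5 h at room temperature before fluorescence reading.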

[16] = molecular target: Estrogen receptor (Homo sapiens) (UniProt P03372); experiment: qHTS assay to identify small molecule agonists of the estrogen receptor alpha (ER-alpha) signaling pathway (AID 743075; calls by dose curve)
Sequence of Estrogen receptor (Homo sapiens) (P03372 whole entry, looked up): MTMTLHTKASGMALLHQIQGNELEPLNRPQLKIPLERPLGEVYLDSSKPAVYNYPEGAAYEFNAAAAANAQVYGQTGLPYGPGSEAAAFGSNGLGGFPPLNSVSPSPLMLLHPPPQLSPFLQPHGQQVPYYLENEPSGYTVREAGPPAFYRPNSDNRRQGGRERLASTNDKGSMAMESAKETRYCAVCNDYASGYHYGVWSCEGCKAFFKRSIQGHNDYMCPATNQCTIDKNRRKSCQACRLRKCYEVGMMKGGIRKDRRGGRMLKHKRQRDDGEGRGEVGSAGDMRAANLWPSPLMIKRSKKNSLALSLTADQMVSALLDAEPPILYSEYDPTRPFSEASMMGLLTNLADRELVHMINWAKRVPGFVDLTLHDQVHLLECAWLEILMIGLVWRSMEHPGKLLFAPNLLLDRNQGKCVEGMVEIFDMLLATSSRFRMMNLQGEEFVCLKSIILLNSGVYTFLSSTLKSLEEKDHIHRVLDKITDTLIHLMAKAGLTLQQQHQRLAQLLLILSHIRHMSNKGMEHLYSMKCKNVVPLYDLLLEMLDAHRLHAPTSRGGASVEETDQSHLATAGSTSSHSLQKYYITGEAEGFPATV

[17] = molecular target: Estrogen receptor (Homo sapiens) (UniProt P03372); experiment: qHTS assay to identify small molecule antagonists of the estrogen receptor alpha (ER-alpha) signaling pathway (AID 743069; active means well fitted curve in the direction sought with a large enough effect in the signal ratio in the repeat runs, not every such curve was filed as active; the % refers to the signal ratio)
How it was run: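 HEK293 cells stably carrying an ER-alpha-UAS-bla beta-lactamase reporter were pre-cultured overnight in 2% charcoal-stripped FBS medium. Test compounds in DMSO were added together with 17beta-estradiol for 18 hr at 37C. Read-out was fluorescence after 2 hr with LiveBLAzer B/G FRET substrate at room temperature.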

[18] = molecular target: Estrogen receptor (Homo sapiens) (UniProt P03372); experiment: qHTS assay to identify small molecule agonists of the estrogen receptor alpha (ER-alpha) signaling pathway using the BG1 cell line (AID 743079); further: nearly all actives have a fitted effect of over 20% in size
[19] = qHTS assay to identify small molecule antagonists of the estrogen receptor alpha (ER-alpha) signaling pathway using the BG1 cell line (AID 743080; calls by dose curve; further: series mostly up to about 70 µM; nearly all actives have a fitted effect of over 25% in size)
How it was run: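 Antagonist mode: compounds in DMSO were pinned onto BG1-Luc-4E2 cells alongside 17beta-estradiol agonist, incubated 21.5 h, and ERE-driven luciferase measured with ONE-Glo. Cytotoxicity was multiplexed using CellTiter-Fluor fluorescence.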

Row | SMILES | Potency [1] | Potency [2] | Potency [3] | Potency [4] | Potency [5] | Potency (Aromatase (Homo sapiens)) | Potency [6] | Potency [7] | Potency [8] | outcome [9] | Potency [10] | Potency [11] | Potency [12] | Potency [13] | Potency [14] | outcome [15] | Potency [16] | Potency [17] | Potency [18] | Potency [19]
1 | O=C(O)CCCCCCCCCCCC(=O)O | inactive | inactive | inactive | inactive and 4.36 µM (active) | inactive | inactive | inactive | inactive | inactive | inactive | inactive | inactive | inactive | inactive | inactive | inactive | – | – | – | –
2 | C=C[C@@]1(C)CC(=O)[C@]2(O)[C@@]3(C)[C@@H](O)CCC(C)(C)[C@@H]3[C@H](O)[C@H](OC(C)=O)[C@@]2(C)O1 | inactive | inactive | inactive | inactive | – | 1.19 µM (active) and 969 nM (active) | inactive | inactive | inactive | inactive | – | inactive | inactive | inactive | 24.5 µM (active) and inactive | inactive | inactive | – | – | –
3 | COc1ccc(C(=O)c2ccccc2O)c(O)c1 | inactive | inactive | inactive | inactive | inactive | inactive | inactive | inactive | – | – | – | inactive | inactive | inactive | inactive | inactive | – | – | – | –
4 | CCC(=O)O[C@H]1[C@H](O[C@@H]2[C@@H](C)[C@H](O[C@H]3C[C@@](C)(OC)[C@@H](O)[C@H](C)O3)[C@@H](C)C(=O)O[C@H](CC)[C@@](C)(O)[C@H](O)[C@@H](C)C(=O)[C@H](C)C[C@@]2(C)O)O[C@H](C)C[C@@H]1N(C)C | 13.3 µM (active) and 36.1 µM (active) | 11.9 µM (active) and 36.1 µM (active) | inactive | inactive | 26.6 µM (active) and 32.2 µM (active) | inactive | 18.1 µM (active) | inactive | – | – | – | inactive | inactive | 40.5 µM (active) and inactive | inactive | inactive | – | – | – | –
5 | CN(C)CCCN1c2ccccc2Sc2ccc(Cl)cc21 | 11.9 µM (active) and 19.3 µM (active) | 13.3 µM (active) and 15.4 µM (active) | – | inactive | inactive | inactive | 68.6 µM (active) | inactive | – | – | – | 38.9 µM (active) and 26.6 µM (active) | – | 24.3 µM (active) and 29.8 µM (active) | inactive | – | – | – | – | –
6 | C=CCOC(=O)C(=C)C | inactive | inactive | inactive | – | inactive | – | – | – | inactive | – | – | inactive | inactive | inactive | inactive | inactive | – | – | – | –
7 | CCCN1C=CN(C)C1 | inactive | – | – | inactive | inactive | inactive | inactive | inactive | inactive | – | – | inactive | inactive | inactive | inactive | – | inactive | inactive | inactive | inactive
8 | Nc1ccc(O)c(N)c1 | – | – | inactive | inactive | 60.7 µM (active) and 61.1 µM (active) | inactive | 54.1 µM (active) | inactive and 1.37 µM (active) | – | – | – | 43.6 µM (active) | inactive | inactive | inactive | – | inactive | inactive | – | inactive
9 | Cc1ccc(S(=O)(=O)NCl)cc1 | inactive | – | inactive | inactive | inactive | inactive | inactive | inactive | inactive | inactive | inactive | inactive | inactive | inactive | inactive | – | inactive | – | inactive | inactive
10 | CN(Cc1cnc2nc(N)nc(N)c2n1)c1ccc(C(=O)N[C@@H](CCC(=O)O)C(=O)O)cc1 | – | 335 nM (active) and 54.5 nM (active) | inactive | 0.239 µM (active) | inactive | inactive | inactive | – | inactive | – | – | – | 9.7 nM (active) and 59.6 nM (active) | 6.1 nM (active) and 47.3 nM (active) | inactive | inactive | inactive | – | inactive | –
11 | Nc1ccc2c(O)cc(S(=O)(=O)O)cc2c1 | inactive | 54.5 µM (active) | inactive | inactive | inactive | inactive | inactive | inactive | – | – | – | inactive | – | inactive | – | inactive | – | – | – | –
12 | CC1=CC(C)(C)Nc2ccccc21 | inactive | – | inactive | inactive | inactive | – | inactive | – | inactive | inactive | inactive | inactive | inactive | inactive | inactive | inactive | inactive | – | inactive | inactive
13 | O=C(O)CCCC(=O)O | inactive | inactive | inactive | – | inactive | inactive | inactive | inactive | – | inactive | inactive | inactive | inactive | inactive | inactive | inactive | inactive | – | inactive | inactive
14 | C=CC(=O)OCCCC | inactive | inactive | inactive | – | inactive | inactive | inactive | inactive | – | – | – | inactive | inactive | inactive | inactive | inactive | – | – | – | –
15 | c1ccc2c(c1)ccc1ncccc12 | inactive | – | – | inactive | inactive | inactive | inactive | – | – | – | inactive | inactive | – | inactive | inactive | inactive | – | – | inactive | inactive
